Assay results reported in PubChem BioAssay (Tox21).
Results filed as inconclusive are left out. Active and inactive are the calls of the source. Calls follow the shape of the dose curve; as a rule, active = well fitted curve in the direction sought with a large enough effect in the repeat runs; inconclusive = weak or mixed curves; inactive = no such curve, though single readings can be large; an effect the other way counts as inactive or inconclusive.

Legend:
[1] = qHTS assay to identify small molecule agonists of the RXR signaling pathway - cell viability counter screen (AID 1159529); also: series mostly up to about 77 µM; nearly all actives have a fitted effect of over 50% in size
Outline: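 Cell viability is measured by CellTiter-Glo luminescence, 30 min at room temperature, in wells already read for beta-lactamase. Engineered HEK 293T cells (RXR-alpha-UAS-bla) are dosed 16 hr at 37 C. Tetraoctyl ammonium bromide serves as positive control.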

[2] = qHTS assay to identify small molecule antagonists of the retinoid acid receptor (RAR) signaling pathway - cell viability counter screen (AID 1159551); also: nearly all actives have a fitted effect of over 35% in size
Outline: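 Cytotoxicity counter screen in C3RL4 cells: 6 h compound exposure with 1 uM retinol (final), viability from cellular ATP by luminescence.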

[3] = qHTS assay to identify small molecule antagonists of the retinoic acid receptor (RAR) signaling pathway (AID 1159552; also: nearly all actives have a fitted effect of over 50% in size)
Outline: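 Quantitative HTS in C3RL4 RARE-luciferase reporter cells. Compounds were added with 1 uM (final) retinol; luminescence was read after 6 hr.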

[4] = qHTS assay to identify small molecule agonists of the retinoic acid receptor (RAR) signaling pathway (AID 1159553); also: potency is read from the fitted curve at half-maximal effect
Outline: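 Agonist activity was scored in C3RL4 cells bearing a retinoic acid response element luciferase construct. Cells were treated with compounds for 6 hr at 37 C, and luciferase signal was measured as luminescence.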

Measured: Potency

CC1(C)CON(Cc2ccccc2Cl)C1=O
active: [4] 68.6 µM
inactive: all other assays above

COc1cc2c(cc1OC)[C@@]13CCN4CC5=CCO[C@H]6CC(=O)N2[C@H]1[C@H]6[C@H]5C[C@H]43
inactive: [1] | [2] | [4]

O=[N+]([O-])c1cccc2cccnc12
inactive: all assays above

CNC(=O)N(C)c1nc2ccccc2s1
active: [4] 2.43 µM
inactive: [1] | [2]

CC(C1CC1)C(O)(Cn1cncn1)c1ccc(Cl)cc1 (stereo not drawn)
inactive: all assays above

CC(=O)CC(c1ccc(Cl)cc1)c1c(O)c2ccccc2oc1=O (stereo not drawn)
inactive: all assays above

CCOP(=S)(OCC)Oc1nc(Cl)n(C(C)C)n1
inactive: [1] | [2] | [4]

C=C(C)CN(CC)c1c([N+](=O)[O-])cc(C(F)(F)F)cc1[N+](=O)[O-]
inactive: [1] | [2] | [4]

CCCSP(=O)(OCC)Oc1ccc(Br)cc1Cl (stereo not drawn)
inactive: [1] | [2] | [4]

O=c1oc2ccccc2c(O)c1C1CCCc2ccccc21 (stereo not drawn)
inactive: all assays above

BrCCCCCCBr
inactive: [1] | [2] | [4]

CN1CCN(C(=O)O[C@H]2c3nccnc3C(=O)N2c2ccc(Cl)cn2)CC1
inactive: [1] | [2] | [4]

O=[N+]([O-])c1cccc2c([N+](=O)[O-])cccc12
inactive: [1] | [2] | [4]

CCN(CC)c1nc(C)cc(OP(=S)(OC)OC)n1
inactive: all assays above
